Inconclusive results are not listed. Entries that show only a call come without a potency. Calls of active or inactive are those of the source. Unless noted, the call rests on the fitted dose curve; in most records, active means well fitted curve in the direction sought with a large enough effect in the repeat runs; inconclusive means weak or mixed curves; inactive means no such curve, though single readings can be large; an effect the other way counts as inactive or inconclusive.
Columns and labels:
[1] = qHTS assay for small molecule agonists of the p53 signaling pathway - cell viability (AID 651633; calls by dose curve;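 further: p53RE-bla HCT reporter cells with a stable beta-lactamase p53 reporter; series mostly up to about 83 µM; nearly all actives have a fitted effect of over 30% in size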)
Outline: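 p53RE-bla cells, seeded at 4,000 per well and rested 5 h at 37 C/5% CO2, received compounds in DMSO for 16 h at 37 C. CellTiter-Glo was then added, and luminescence was read after 30 min at room temperature to gauge cytotoxicity.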

[2] = qHTS assay for small molecule disruptors of the mitochondrial membrane potential - cell viability (AID 720634; calls by dose curve;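 further: human HepG2 liver cancer cells; series mostly up to about 83 µM; nearly all actives have a fitted effect of over 20% in size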)
Outline: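 Measuring cytotoxicity alongside mitochondrial potential, the screen quantified ATP by luminescence in HepG2 cells after 1 hr compound incubation and a 30 min room-temperature CellTiter-Glo step.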

[3] = qHTS assay for small molecule disruptors of the mitochondrial membrane potential (AID 720635); further: potency means the concentration at half of the fitted maximal effect
Outline: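 HepG2 cells (2,000/well) attached overnight at 37C, then took compound for 1 hr at 37C, 5% CO2. Mito-MPS dye was added for 30 min; fluorescence was read at 490/535 nm (monomers) and 540/590 nm (aggregates).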

[4] = qHTS assay to test for compound auto fluorescence at 460 nm (blue) in HEK293 cells (AID 720678)
Outline: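 Intrinsic compound fluorescence is recorded in live HEK293 cultures after overnight incubation at 37C, 5% CO2, using excitation 405 nm and emission 460 nm. Values are referenced to triamterene.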

[5] = qHTS assay to test for compound auto fluorescence at 535 nm (green) in HEK293 cells (AID 720680)
[6] = qHTS assay to test for compound auto fluorescence at 590 nm (red) in HEK293 cell free culture (AID 720683)
Outline: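 Tox21 10K library compounds were pinned into cell-free DMEM with 10% FBS and fluorescence was read at excitation 540 nm. Activity is expressed as Rose Bengal sodium equivalency.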

[7] = target: Glucocorticoid receptor (Homo sapiens) (UniProt P04150); assay: qHTS assay to identify small molecule agonists of the glucocorticoid receptor (GR) signaling pathway (AID 720691; active means well fitted activation curve with a large enough effect in the signal ratio in the repeat runs, not every such curve was filed as active; the % refers to the signal ratio)
Chain of Glucocorticoid receptor (Homo sapiens) (P04150 whole entry, looked up): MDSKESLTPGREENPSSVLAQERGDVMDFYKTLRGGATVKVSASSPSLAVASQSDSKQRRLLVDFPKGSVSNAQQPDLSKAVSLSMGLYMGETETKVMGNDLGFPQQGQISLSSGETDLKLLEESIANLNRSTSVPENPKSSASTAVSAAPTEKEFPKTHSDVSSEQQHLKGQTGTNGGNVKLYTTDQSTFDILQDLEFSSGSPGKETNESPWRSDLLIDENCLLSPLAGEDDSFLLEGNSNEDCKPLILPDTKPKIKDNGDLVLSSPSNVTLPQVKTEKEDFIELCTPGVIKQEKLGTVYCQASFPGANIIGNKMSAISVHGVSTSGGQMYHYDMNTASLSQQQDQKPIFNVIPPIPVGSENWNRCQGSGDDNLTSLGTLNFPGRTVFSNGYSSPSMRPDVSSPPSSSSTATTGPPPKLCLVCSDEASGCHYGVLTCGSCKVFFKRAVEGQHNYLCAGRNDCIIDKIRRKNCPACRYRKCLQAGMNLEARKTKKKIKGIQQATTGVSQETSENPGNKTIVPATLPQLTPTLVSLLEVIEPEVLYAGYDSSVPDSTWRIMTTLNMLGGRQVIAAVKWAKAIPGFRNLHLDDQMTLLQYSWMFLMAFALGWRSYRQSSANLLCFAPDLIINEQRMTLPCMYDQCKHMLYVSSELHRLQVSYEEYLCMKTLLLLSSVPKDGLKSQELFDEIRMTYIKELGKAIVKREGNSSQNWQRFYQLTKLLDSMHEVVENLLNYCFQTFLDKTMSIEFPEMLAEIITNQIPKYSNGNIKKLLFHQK
Outline: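 Reporter read-out: fluorescence intensity following 2 h room-temperature LiveBLAzer B/G FRET substrate loading. Prior step: GR-bla HeLa cells held 4 h, then treated 18 h at 37 C.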

[8] = target: Glucocorticoid receptor (Homo sapiens) (UniProt P04150); assay: qHTS assay to identify small molecule antagonists of the glucocorticoid receptor (GR) signaling pathway (AID 720692; active means well fitted inhibition curve with a large enough effect in the signal ratio in the repeat runs, not every such curve was filed as active; the % refers to the signal ratio)
Outline: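 Dexamethasone (5 nM final) stimulated a stably integrated GRE-beta-lactamase reporter in HeLa cells during 18 h co-incubation with compounds; signal was quantified as fluorescence intensity of B/G FRET substrate after 2 h.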

[9] = qHTS assay to identify small molecule antagonists of the glucocorticoid receptor (GR) signaling pathway - cell viability counter screen (AID 720693); further: nearly all actives have a fitted effect of over 55% in size
[10] = qHTS assay for identifying genotoxic compounds that show differential cytotoxicity against isogenic chicken DT40 cell lines with known DNA damage response pathways - Rad54/Ku70 mutant cell line (AID 743015); further: nearly all actives have a fitted effect of over 60% in size; further: potency means the concentration at half of the fitted maximal effect
[11] = qHTS assay to identify small molecule antagonists of the androgen receptor (AR) signaling pathway - cell viability counter screen (AID 743033; further: nearly all actives have a fitted effect of over 45% in size)
[12] = qHTS assay to identify small molecule antagonists of the androgen receptor (AR) signaling pathway using the MDA cell line - cell viability counter screen (AID 743041; further: nearly all actives have a fitted effect of over 45% in size)
Outline: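 Viability counter screen run alongside the AR antagonist reporter: cells seeded 5 h before compound, R1881 added, 16 h incubation at 37C without CO2, fluorescent CellTiter-Fluor signal quantified.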

[13] = qHTS assay to identify small molecule antagonists of the thyroid receptor (TR) signaling pathway - cell viability counter screen (AID 743064); further: nearly all actives have a fitted effect of over 50% in size
Outline: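 In-well cytotoxicity read by CellTiter-Fluor (30 min, 37 C) following 23.5 h exposure of GH3 cells bearing a TRE-luciferase sensor. Compounds were added alongside 1 nM (final) T3 to drive TR transactivation.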

[14] = qHTS assay to identify small molecule antagonists of the thyroid receptor (TR) signaling pathway (AID 743065); further: series mostly up to about 70 µM; nearly all actives have a fitted effect of over 55% in size
Outline: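 GH3.TRE-Luc rat pituitary cells carrying two TR response elements driving luciferase were plated for 4 h, given compound plus 1 nM T3 (final), and incubated 23.5 h at 37 C. ONE-Glo luminescence measured reporter inhibition; CellTiter-Fluor fluorescence tracked cytotoxicity.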

[15] = system: thyroid hormone receptor (rat, GH3 cells); assay: qHTS assay to identify small molecule agonists of the thyroid receptor (TR) signaling pathway (AID 743066; calls by dose curve)
[16] = target: Estrogen receptor (Homo sapiens) (UniProt P03372); assay: qHTS assay to identify small molecule antagonists of the estrogen receptor alpha (ER-alpha) signaling pathway (AID 743069; active means well fitted curve in the direction sought with a large enough effect in the signal ratio in the repeat runs, not every such curve was filed as active; the % refers to the signal ratio)
Chain of Estrogen receptor (Homo sapiens) (P03372 whole entry, looked up): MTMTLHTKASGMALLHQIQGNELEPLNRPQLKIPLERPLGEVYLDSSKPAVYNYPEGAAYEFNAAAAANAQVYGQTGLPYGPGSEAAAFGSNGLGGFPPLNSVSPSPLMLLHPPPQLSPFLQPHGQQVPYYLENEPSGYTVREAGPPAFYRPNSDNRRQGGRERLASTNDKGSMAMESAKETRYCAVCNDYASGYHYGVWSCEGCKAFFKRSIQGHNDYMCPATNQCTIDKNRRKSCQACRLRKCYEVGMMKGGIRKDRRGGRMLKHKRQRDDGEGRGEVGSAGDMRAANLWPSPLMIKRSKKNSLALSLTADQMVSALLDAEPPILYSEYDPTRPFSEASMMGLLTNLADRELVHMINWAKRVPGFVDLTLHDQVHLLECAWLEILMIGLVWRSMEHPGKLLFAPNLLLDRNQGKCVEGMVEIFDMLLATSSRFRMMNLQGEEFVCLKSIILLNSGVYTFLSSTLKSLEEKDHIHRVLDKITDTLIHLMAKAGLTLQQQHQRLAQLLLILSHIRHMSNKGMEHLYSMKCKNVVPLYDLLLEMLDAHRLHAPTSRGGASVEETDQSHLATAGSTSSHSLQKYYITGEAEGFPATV
Outline: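 Estradiol-stimulated ER-alpha-UAS-bla HEK293 cells, 18 hr compound exposure at 37C. LiveBLAzer B/G substrate, 2 hr RT, fluorescence read.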

[17] = target: Estrogen receptor (Homo sapiens) (UniProt P03372); assay: qHTS assay to identify small molecule agonists of the estrogen receptor alpha (ER-alpha) signaling pathway (AID 743075; calls by dose curve;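 further: HEK293 GripTite cells with ER-alpha and UAS-driven beta-lactamase reporter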)
[18] = target: Estrogen receptor (Homo sapiens) (UniProt P03372); assay: qHTS assay to identify small molecule agonists of the estrogen receptor alpha (ER-alpha) signaling pathway using the BG1 cell line (AID 743079); further: nearly all actives have a fitted effect of over 20% in size; further: potency means the concentration at half of the fitted maximal effect
[19] = qHTS assay to identify small molecule antagonists of the estrogen receptor alpha (ER-alpha) signaling pathway using the BG1 cell line (AID 743080; calls by dose curve;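 further: BG1 cells stimulated with 17beta-estradiol alongside compound; series mostly up to about 70 µM; nearly all actives have a fitted effect of over 25% in size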)
Outline: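 Readout is ONE-Glo luminescence, taken 30 min at room temperature after reagent addition, preceded by a CellTiter-Fluor viability read; BG1-Luc-4E2 cells had received compound and 17beta-estradiol for 21.5 h at 37 C.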

[20] = target: Nuclear receptor subfamily 1 group I member 2 (Homo sapiens) (UniProt O75469); assay: Human pregnane X receptor (PXR) activation by small molecules, qHTS assay (AID 1346985); further: nearly all actives have a fitted effect of over 40% in size
Outline: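 DPX-2 cells (HepG2 co-transfected with a PXR response element and a CYP3A4-promoter luciferase construct) were seeded at 2,000 per well, rested 5 hr at 37C, then exposed to DMSO-dissolved compounds for 24 hr. Activation was read as luciferase luminescence.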

Clc1ccc2c(c1)C(c1ccccc1)=NCc1nncn1-2
Potency [1]: inactive | Potency [2]: inactive | Potency [3]: inactive | Potency [4]: inactive | Potency [5]: inactive | outcome [6]: inactive | Potency [7]: inactive | Potency [8]: inactive | Potency [9]: inactive | Potency [10]: inactive | Potency [11]: inactive | Potency [12]: inactive | Potency [13]: inactive | Potency [14]: inactive | Potency [15]: inactive | Potency [16]: inactive | Potency [17]: inactive | Potency [18]: inactive | Potency [19]: inactive | Potency [20]: inactive

CC(C)(O)[C@@H]1[C@H]2OC(=O)[C@@H]1[C@]1(O)C[C@H]3O[C@]34C(=O)O[C@H]2[C@]14C
Potency [1]: inactive | Potency [4]: inactive | Potency [5]: inactive | Potency [7]: inactive | Potency [8]: inactive | Potency [9]: inactive | Potency [10]: inactive | Potency [11]: inactive | Potency [13]: inactive | Potency [14]: inactive | Potency [15]: inactive | Potency [20]: inactive

CC1(C)S[C@@H]2[C@H](N)C(=O)N2[C@H]1C(=O)O
Potency [1]: inactive | Potency [3]: inactive | Potency [4]: inactive | Potency [7]: inactive | Potency [8]: inactive | Potency [10]: inactive | Potency [11]: inactive | Potency [13]: inactive | Potency [14]: inactive | Potency [15]: inactive | Potency [16]: inactive | Potency [17]: inactive | Potency [18]: inactive | Potency [19]: inactive | Potency [20]: inactive

CCC1(C)CC(=O)NC(=O)C1
Potency [1]: inactive | Potency [2]: inactive | Potency [3]: inactive | Potency [4]: inactive | Potency [5]: inactive | outcome [6]: inactive | Potency [7]: inactive | Potency [8]: inactive | Potency [10]: inactive | Potency [11]: inactive | Potency [12]: inactive | Potency [13]: inactive | Potency [14]: inactive | Potency [15]: inactive | Potency [16]: inactive | Potency [17]: inactive | Potency [18]: inactive | Potency [20]: inactive

CCC(N)Cc1c[nH]c2ccccc12 (configuration not stated)
Potency [1]: inactive | Potency [2]: inactive | Potency [3]: 21.1 µM (active) | Potency [4]: inactive | Potency [5]: inactive | outcome [6]: inactive | Potency [9]: inactive | Potency [11]: inactive | Potency [13]: inactive | Potency [14]: inactive | Potency [15]: inactive | Potency [19]: inactive | Potency [20]: inactive

CCC1(c2cnc[nH]2)Cc2ccccc2C1
Potency [1]: inactive | Potency [2]: inactive | Potency [4]: inactive | outcome [6]: inactive | Potency [9]: inactive | Potency [10]: 26.6 µM (active) | Potency [11]: inactive | Potency [12]: inactive | Potency [14]: inactive | Potency [15]: inactive | Potency [16]: inactive | Potency [17]: inactive | Potency [18]: inactive | Potency [19]: inactive

CCC(=O)O[C@@](Cc1ccccc1)(c1ccccc1)[C@@H](C)CN(C)C
Potency [1]: inactive | Potency [2]: inactive | Potency [3]: inactive | Potency [4]: inactive | Potency [5]: inactive | outcome [6]: inactive | Potency [9]: inactive | Potency [10]: inactive | Potency [12]: inactive | Potency [14]: inactive | Potency [15]: inactive | Potency [20]: inactive

[2H]C([2H])([2H])[C@H](N)Cc1ccccc1
Potency [1]: inactive | Potency [4]: inactive | Potency [5]: inactive | outcome [6]: inactive | Potency [7]: inactive | Potency [8]: inactive | Potency [10]: inactive | Potency [11]: inactive | Potency [12]: inactive | Potency [13]: inactive | Potency [14]: inactive | Potency [15]: inactive | Potency [16]: inactive | Potency [17]: inactive | Potency [18]: inactive | Potency [19]: inactive | Potency [20]: inactive

C[C@]12CC[C@H](OS(=O)(=O)O)CC1=CC[C@@H]1[C@@H]2CC[C@]2(C)C(=O)CC[C@@H]12
Potency [2]: inactive | Potency [4]: inactive | outcome [6]: inactive | Potency [7]: inactive | Potency [9]: inactive | Potency [10]: inactive | Potency [13]: inactive | Potency [15]: inactive | Potency [16]: inactive | Potency [17]: inactive | Potency [18]: 13.3 µM (active) | Potency [19]: inactive | Potency [20]: inactive

CC(=O)Oc1ccc2c3c1O[C@H]1[C@@H](OC(C)=O)C=C[C@H]4[C@@H](C2)N(C)CC[C@@]341
Potency [2]: inactive | Potency [3]: inactive | Potency [4]: inactive | Potency [5]: inactive | Potency [7]: inactive | Potency [8]: inactive | Potency [9]: inactive | Potency [10]: inactive | Potency [12]: inactive | Potency [13]: inactive | Potency [14]: inactive | Potency [15]: inactive | Potency [16]: inactive | Potency [17]: inactive | Potency [18]: inactive | Potency [19]: inactive | Potency [20]: inactive

CC(Cc1ccccc1)NC=O (configuration not stated)
Potency [1]: inactive | Potency [2]: inactive | Potency [3]: inactive | Potency [4]: inactive | Potency [5]: inactive | outcome [6]: inactive | Potency [9]: inactive | Potency [10]: inactive | Potency [11]: inactive | Potency [13]: inactive | Potency [14]: inactive | Potency [15]: inactive | Potency [20]: inactive

CNC(=O)OCC[N+](C)(C)C
Potency [1]: inactive | Potency [2]: inactive | Potency [3]: inactive | Potency [5]: inactive | outcome [6]: inactive | Potency [7]: inactive | Potency [8]: inactive | Potency [9]: inactive | Potency [10]: inactive | Potency [11]: inactive | Potency [12]: inactive | Potency [13]: inactive | Potency [14]: inactive | Potency [16]: inactive | Potency [17]: inactive | Potency [18]: inactive | Potency [19]: inactive | Potency [20]: inactive

O=C1CCCCC1CN1CCCCC1 (configuration not stated)
Potency [1]: inactive | Potency [2]: inactive | Potency [3]: inactive | Potency [4]: inactive | Potency [5]: inactive | outcome [6]: inactive | Potency [7]: inactive | Potency [8]: inactive | Potency [9]: inactive | Potency [12]: inactive | Potency [13]: inactive | Potency [14]: inactive | Potency [15]: inactive | Potency [16]: inactive | Potency [17]: inactive | Potency [18]: inactive | Potency [19]: inactive | Potency [20]: inactive

C[C@@H]([C@H](O)c1ccccc1)N(C)C
Potency [1]: inactive | Potency [2]: inactive | Potency [4]: inactive | outcome [6]: inactive | Potency [7]: inactive | Potency [8]: inactive | Potency [9]: inactive | Potency [10]: inactive | Potency [11]: inactive | Potency [13]: inactive | Potency [14]: inactive | Potency [15]: inactive | Potency [16]: inactive | Potency [17]: inactive | Potency [18]: inactive | Potency [19]: inactive | Potency [20]: inactive

NCC(O)c1cccc(O)c1 (configuration not stated)
Potency [1]: inactive | Potency [2]: inactive | Potency [3]: inactive | Potency [4]: inactive | Potency [5]: inactive | outcome [6]: inactive | Potency [7]: inactive | Potency [8]: inactive | Potency [9]: inactive | Potency [10]: inactive | Potency [11]: inactive | Potency [12]: inactive | Potency [13]: inactive | Potency [14]: inactive | Potency [15]: inactive | Potency [16]: inactive | Potency [17]: inactive | Potency [18]: inactive | Potency [19]: inactive | Potency [20]: inactive
